According to the supplement of paper PMC10127200:
Structures can show the parent of a compound that is named as a salt.

Each compound was assayed on A549 (assay: Euclidean distance of Cell Painting phenotypic profile (signed KS, 77 features) to DMSO centroid (dimensionless distance); 5 or 10 uM (library dependent); higher = stronger phenotypic change vs DMSO (phenoactivity)). Details: 48 h.
How it was run: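 Library compounds were applied at 10 or 5 uM, depending on the library, with 0.1% DMSO final, for 48 h to five cancer lines and a healthy fibroblast line. After staining, cells were imaged confocally at 20X across 9 fields per well, and Harmony extracted 77 features, each scored as a signed Kolmogorov-Smirnov statistic against vehicle wells on the same plate. Phenoactivity is the Euclidean distance between each profile and the median vehicle profile, with profiles first plate-position corrected, correlation-weighted and averaged over replicates at the top dose.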

Row | Structure (SMILES) | Euclidean distance
1 | CC(C)CC(=O)Nc1n[nH]c2c1CN(C(=O)C1CCN(C)CC1)C2(C)C | 3
2 | COc1ccc(CNCc2cccc3ccccc23)cc1 | 1.46
3 | CCN(CC)CCCC(C)Nc1ccnc2cc(Cl)ccc12 (stereo not given) [Chloroquine Phosphate] | 3.04
4 | COc1ccc(-c2oc3c(CC=C(C)C)c(O[C@@H]4O[C@H](CO)[C@@H](O)[C@H](O)[C@H]4O)cc(O)c3c(=O)c2O[C@@H]2O[C@@H](C)[C@H](O)[C@@H](O)[C@H]2O)cc1 [Icariin] | 0.62
5 | COc1cc(C(=O)NC2CCCNC2)cc(OC)c1OC (stereo not given) [Troxipide] | 1.12
6 | CO[C@H]1CC[C@H](N2C(=O)CNc3ncc(-c4ccc(C(C)(C)O)nc4)nc32)CC1 | 3.38
7 | O=C(O)c1cc(-c2ccc(F)cc2F)ccc1O [Diflunisal] | 0.745
8 | Cc1ccc(-n2sc(=O)n(Cc3ccc(F)cc3)c2=O)cc1 | 0.968
9 | COc1cc2ncnc(Nc3cccc(Cl)c3F)c2cc1OC(=O)N1CCN(C)C[C@H]1C | 2.05
10 | COc1ccc(CNC(=O)Nc2ncc([N+](=O)[O-])s2)cc1 | 1.95
11 | CC1Oc2cc(cnc2N)-c2c(nn(C)c2C#N)CN(C)C(=O)c2ccc(F)cc21 (stereo not given) | 1.02
12 | CC(C)C[C@H](NC(=O)[C@H](Cc1ccccc1)NC(=O)c1cnccn1)B(O)O [Bortezomib] | 3.87
13 | CN(C)CCOC(c1ccccc1)c1ccccc1.Cn1c(=O)c2[nH]c(Cl)nc2n(C)c1=O [Dimenhydrinate] | 1
14 | O=C(Nc1ccc(S(=O)(=O)Nc2ccccc2Cl)c(Cl)c1)c1ccccn1 | 0.81
15 | CCCCC(C)(O)C/C=C/[C@H]1[C@H](O)CC(=O)[C@@H]1CCCCCCC(=O)OC (mixture of isomers) [Misoprostol] | 0.849
16 | NCC(=O)CCC(=O)O [5-Aminolevulinic acid HCl] | 0.994
17 | Cc1cccc(-c2[nH]ncc2-c2ccc3ncccc3n2)n1 | 0.733
18 | CCOC(=O)[C@H](CCc1ccccc1)N[C@@H](C)C(=O)N1Cc2ccccc2C[C@H]1C(=O)O [Quinapril HCl] | 1.16
19 | CS(=O)(=O)CCNCc1ccc(-c2ccc3ncnc(Nc4ccc(OCc5cccc(F)c5)c(Cl)c4)c3c2)o1 [Lapatinib ditosylate monohydrate] | 3.12
20 | CS(=O)(=O)CCNCc1ccc(-c2ccc3ncnc(Nc4ccc(OCc5cccc(F)c5)c(Cl)c4)c3c2)o1 [Lapatinib] | 3.1

Row | Structure (SMILES) | Euclidean distance
21 | Clc1ccc(COC(Cn2ccnc2)c2ccc(Cl)cc2Cl)cc1 (stereo not given) [Econazole] | 1.25
22 | COc1ccc(-c2cc(=O)c3c(O)cc(O[C@@H]4O[C@H](CO[C@@H]5O[C@@H](C)[C@H](O)[C@@H](O)[C@H]5O)[C@@H](O)[C@H](O)[C@H]4O)cc3o2)cc1O [Diosmin] | 0.621
23 | COc1cnc(-n2cnc(C)n2)c2[nH]cc(C(=O)C(=O)N3CCN(C(=O)c4ccccc4)CC3)c12 | 0.841
24 | O=C(NNc1ccccc1)c1ccncc1 | 1.17
25 | CCCc1nc2c(C)cc(-c3nc4ccccc4n3C)cc2n1Cc1ccc(-c2ccccc2C(=O)O)cc1 [Telmisartan] | 0.747
26 | CC/C(=C(\c1ccc(O)cc1)c1ccc(OCCN(C)C)cc1)c1ccccc1 [4-Hydroxytamoxifen] | 2.74
27 | CC(=O)OCC1=C(C(=O)O)N2C(=O)[C@@H](NC(=O)CSC(=NC(C)C)NC(C)C)[C@H]2SC1 [Cefathiamidine] | 0.7
28 | CNCCc1ccccn1 [Betahistine mesylate] | 0.566
29 | CC(C)N(C[C@H]1O[C@@H](n2cnc3c(N)ncnc32)[C@H](O)[C@@H]1O)[C@H]1C[C@@H](CCc2nc3cc(C(C)(C)C)ccc3[nH]2)C1 | 0.931
30 | COc1ccc(OC)c(C(O)CNC(=O)CN)c1 (stereo not given) [Midodrine] | 1.21
31 | Cc1ccccc1-c1cc(N2CCN(C)CC2)ncc1N(C)C(=O)C(C)(C)c1cc(C(F)(F)F)cc(C(F)(F)F)c1 [Netupitant] | 0.761
32 | COc1nc(C)cnc1NS(=O)(=O)c1cccnc1-c1ccc(-c2nnco2)cc1 [Zibotentan (ZD4054)] | 0.567
33 | CC(CN1c2ccccc2Sc2ccccc21)N(C)C (stereo not given) [Promethazine HCl] | 0.962
34 | Clc1ccc2c(c1)C(N1CCNCC1)=Nc1ccccc1O2 [Amoxapine] | 1.02
35 | CCCc1nn(C)c2c(=O)[nH]c(-c3cc(S(=O)(=O)N4CCN(C)CC4)ccc3OCC)nc12 [Sildenafil] | 0.754
36 | CCN(CC)CCOCCOC(=O)C1(c2ccccc2)CCCC1 [Pentoxyverine Citrate] | 0.55
37 | C=CC(=O)Nc1cccc(Oc2nc(Nc3ccc(N4CCN(C)CC4)cc3)nc3ccsc23)c1 | 3.94
38 | CC(=O)/N=c1/sc(S(N)(=O)=O)nn1C [Methazolamide] | 0.988
39 | Nc1nc(NC2CC2)c2ncn([C@H]3C=C[C@@H](CO)C3)c2n1 [Abacavir sulfate] | 1.86
40 | CN(C)C1CCN(C(=O)c2ccc(NC(=O)Nc3ccc(-c4nc(N5CCOCC5)nc(N5CCOCC5)n4)cc3)cc2)CC1 | 3.49
